{
  "source": "PubChem BioAssay (Tox21)",
  "note": "Calls of active or inactive are those of the source. Calls come from the whole dose curve; as a rule, active = well fitted curve in the direction sought with a large enough effect in the repeat runs; inconclusive = weak or mixed curves; inactive = flat fitted curve, though single readings scatter.",
  "data": [
    {"assay": "qHTS assay to test for compound auto fluorescence at 590 nm (red) in HEK293 cells (AID 720679)", "conditions": "red autofluorescence 540/590 nm; series mostly up to 91.3 µM", "outline": "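Each well held 2,000 HEK293 cells in medium containing 10% dialyzed FBS. Following 4-5 hr attachment at 37C, 23 nL test compound or DMSO was added; plates sat overnight, and red fluorescence (540/590nm) was recorded.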", "values": [
      {"smiles": "Cc1ccccc1Cl", "outcome": "inactive"},
      {"smiles": "CCCCCCC(=O)O", "outcome": "inactive"},
      {"smiles": "COc1ccccc1[N+](=O)[O-]", "outcome": "inactive"},
      {"smiles": "Cc1ccccc1C=O", "outcome": "inactive"},
      {"smiles": "Nc1cccc(C(F)(F)F)c1", "outcome": "inactive"},
      {"smiles": "CCCOC(=O)NCCCN(C)C", "outcome": "inactive"},
      {"smiles": "COc1ccc(N)c(OC)c1", "outcome": "inactive"},
      {"smiles": "Nc1nc(N)c2nc(-c3ccccc3)c(N)nc2n1", "outcome": "inactive"},
      {"smiles": "Cc1ccc(Cl)cc1", "outcome": "inactive"},
      {"smiles": "CC/C=C(\\C(=O)N[C@@H]1C(=O)N2C(C(=O)OCOC(=O)C(C)(C)C)=C(COC(N)=O)CS[C@H]12)c1csc(N)n1", "outcome": "inactive"},
      {"smiles": "CC(C)=CCC/C(C)=C/C=O", "outcome": "inactive"},
      {"smiles": "Cc1nnc(NS(=O)(=O)c2ccc(N)cc2)s1", "outcome": "inactive"},
      {"smiles": "CC(=O)OCc1ccc2c(c1)OCO2", "outcome": "inactive"},
      {"smiles": "NC(=O)NC(N)=O", "outcome": "inactive"},
      {"smiles": "CC(=O)c1nccs1", "outcome": "inactive"},
      {"smiles": "OCc1ccc(Cl)cc1Cl", "outcome": "inactive"},
      {"smiles": "CC1(C)C(=O)N(Cl)C(=O)N1Cl", "outcome": "inactive"},
      {"smiles": "CCc1cccc(CC)c1N", "outcome": "inactive"},
      {"smiles": "O=C(O)Cc1c[nH]c2ccccc12", "outcome": "inactive"},
      {"smiles": "NC(=O)c1ncn([C@@H]2O[C@H](CO)[C@@H](O)[C@H]2O)n1", "outcome": "inactive"},
      {"smiles": "CCCN(CCC)C(=O)SCC", "outcome": "inactive"},
      {"smiles": "CCOC(=O)CC(=O)OCC", "outcome": "inactive"},
      {"smiles": "CCCCCCCCCCCCCC(=O)O", "outcome": "inactive"},
      {"smiles": "CCCCCCCC(=O)O", "outcome": "inactive"},
      {"smiles": "O=C(c1ccccc1)c1ccc(O)c(O)c1O", "outcome": "inactive"},
      {"smiles": "O=[N+]([O-])c1ccccc1C(F)(F)F", "outcome": "inactive"},
      {"smiles": "COc1ccc([C@@H]2CC(=O)c3c(O)cc(O[C@@H]4O[C@H](CO[C@@H]5O[C@@H](C)[C@H](O)[C@@H](O)[C@H]5O)[C@@H](O)[C@H](O)[C@H]4O)cc3O2)cc1OC", "outcome": "inactive"}
    ]}
  ]
}
